Beta cell apopt: beta cell apoptosis inhibition. INS-1E cytokine-induced death, ATP luminescence, 48 h; percent of positive-control rescue, neutral wells zero. protection from apoptosis, % (no concentration beside the values). 0.8% of 300,000 active;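 active = Every replicate reaches about 75%, or at least half do and their mean reaches it too, limit read from the data; inconclusive = At least half of replicates reach the limit but their mean does not; inactive = Under half of replicates reach the limit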;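 note: 0% = cytokine-treated negative control wells and 100% = positive control rescue; higher means more ATP so stronger rescue from cytokine killing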
Gli-Sufu block: Gli-Sufu pathway antagonism. Sufu-KO-LIGHT fibroblasts, Gli luciferase reporter luminescence. inhibition, % at 5 µM. 0.74% of 340,000 active;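 active = inhibition above about 55%, limit read from the data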;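 note: 0% = DMSO-treated cells and 100% = wells with medium but no cells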
Mdm2 MdmX PPI: inhibitors of human Mdm2/MdmX interaction. SaOS-2 split-luciferase Mdm2/MdmX complementation, luminescence. inhibition, % at 8 µM. 3% of 330,000 active. AID 485346;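 active = inhibition of at least 50% at 8 µM in the primary screen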
PAX8 reporter: lowers PAX8-driven luciferase in RMG-I cells. RMG-I TPO-luciferase reporter, SteadyGlo, 24 h. 1.2% of 360,000 active. inhibition, % at 12.6 µM;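 active = mean replicate inhibition at least 60% with every replicate also reaching 60%; inconclusive = only one of the two criteria is met; inactive = mean below 60% and not all replicates reaching 60%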;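 note: luciferase light reporting Pax8 driven TPO promoter activity; plate controls were median of neutral control wells for no effect and mitoxantrone controls for full effect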
CSC inhib: blocks cancer stem cells; 1.1% of 300,000 active; inhibition, % at 7.5 µM; cancer stem cell-like cells viability, luminescence; AID 2717; in the data active = inhibition above about 75%; inconclusive = no clear call, values can overlap the other calls; tested in HMLE shEcad cells
Shn3 3UTR inh: reduces Shn3 3'UTR luciferase signal in osteoblasts; AID 588674; Clone20 osteoblast Shn3 3'UTR firefly luciferase, 24 h; inhibition, % at 12.5 µM; 0.52% of 360,000 active;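 active = mean inhibition of at least 75% with every replicate also reaching 75%; inconclusive = mean inhibition at least 75% but some replicate below; inactive = mean inhibition below 75%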;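 note: 0% = median of neutral control wells and 100% = pilot-screen positive control compound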
Mdm2 MdmX conf: human Mdm2/MdmX binding inhibition, confirmed; shares compounds with Mdm2 MdmX PPI; 55% of 10,000 active; inhibition, % at 8 µM; luminescent assay; in the data active = inhibition above about 40%
FLuc counter: inhibits full-length luciferase, flagging false Mdm2/MdmX hits | shares compounds with Mdm2 MdmX PPI | SaOS-2 full-length luciferase counterscreen, luminescence | inhibition, % at 8 µM | 77% of 6,200 active;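 active = mean inhibition at 8 µM reaching about 37%, which flags the compound as non-specific, limit read from the data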;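 note: p53-null SaOS-2 cells with luciferase driven by a doxycycline-inducible promoter; compound on cells about two nights before reading with doxycycline added after day one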
* = called active by the depositor; u = inconclusive; x = no result given. An excerpt weighted towards active compounds, which were near 4% of everything screened.

SMILES	Beta cell apopt	Gli-Sufu block	Mdm2 MdmX PPI	PAX8 reporter	CSC inhib	Shn3 3UTR inh	Mdm2 MdmX conf	FLuc counter
C#CCn1cc[n+](CC(=O)N(C)C)c1	3	-6	-20	x	-3	3	x	x
O=C1C=CC(=O)N1CCNc1ncc(C(F)(F)F)cc1Cl	x	6	63*	u	x	86*	68*	53*
COc1ccc(NC(=O)NCCCCc2ccccc2)cc1	-1	4	3	-12	25	3	x	x
CN(C)CC(=O)Nc1ccc2c(c1)[C@H]1C[C@@H](CC(=O)NCCc3ccccc3)O[C@@H](CO)[C@H]1O2	x	x	x	-7	x	x	x	x
CN1C(=O)c2cc(NC(=O)C3CCCC3)ccc2OC[C@@H]2O[C@H](CC(=O)NCc3ccccc3F)CC[C@@H]21	x	x	x	-2	x	x	x	x
CC(C)NC(=O)[C@@]1(C)c2ccccc2C(=O)N(Cc2ccccc2)[C@H]1c1ccc(CO)cc1	x	x	x	-26	x	x	x	x
CCOc1cccc(-c2nnc3sc(-c4cc(OC)c(OC)c(OC)c4)nn23)c1	6	2	61*	x	6	2	15	x
O=C(CSCC(=O)Nc1ccccc1)N/N=C/c1c(O)ccc2ccccc12	-11	7	79*	x	58	93*	72*	28
CC(C)NC(=O)Nc1cccc2c1O[C@@H](CN(C)S(C)(=O)=O)[C@@H](C)CN([C@@H](C)CO)C2=O	x	x	x	-11	x	x	x	x
COc1ccc(NC(=O)Nc2ccc3c(c2)CC(=O)N([C@H](C)CO)C[C@H](C)[C@@H](CN(C)C)O3)cc1	x	x	x	3	x	x	x	x
O=C(N/N=C/c1ccccc1O)c1cccc2ccccc12	x	42	53*	47	x	85	53*	46*
N/C(=N\OC(=O)C12CC3CC(CC(C3)C1)C2)c1cccnc1	1	0	71*	x	38	-34	2	x
COc1ccccc1/C=C/C(=O)c1ccccc1	4	-10	x	-83	-2	-33	x	x
CC1Sc2ccc(S(=O)(=O)N3CCC(C(=O)NCc4ccc(Cl)cc4)CC3)cc2NC1=O (stereo not given)	4	14	43	38	-5	51	x	x
C[N+](C)(CCOc1ccccc1)Cc1ccccc1	x	10	x	21	x	-13	x	x
COc1ccc(OC)c(NC(=O)c2cc3c(Cl)nc4ccccc4c3s2)c1	8	10	53*	15	-2	6	20	x
CC(=O)Oc1ccc(Cl)cc1/C=C/c1ccc2ccccc2n1	7	-11	3	x	49	-149	x	x
CCOc1ccc(C(F)(F)F)cc1NC(=O)c1ccc(OC)c([N+](=O)[O-])c1	0	19	11	x	6	21	x	x
CN1CC2=Cc3ccccc3OC23Oc2ccccc2C=C3C1	x	6	59*	x	54	19	25	x
O=C(NC1CCCCC1)c1cccc2c1C(=O)c1ccc(-c3ccc(OC(F)(F)F)cc3)cc1S2(=O)=O	40	-4	71*	18	x	35	29	79*
CC(Oc1cccc(Br)c1)C(=O)NNC(=O)c1ccccn1 (stereo not given)	54	-2	72*	x	38	u	61*	36
O=C(O)c1ccc(N2C(=O)/C(=C/C=C/c3ccccc3)SC2=S)cc1	-1	-3	19	-2	-1	-37	x	x
COc1ccc(NC(=O)COc2ccc(C)c(C)c2)cc1S(=O)(=O)N1CCCCC1	2	7	-1	-9	6	-7	x	x
O=C(O)c1cccc(Nc2nc(-c3cccnc3)nc3ccccc23)c1	-2	-6	-6	-9	-8	-18	x	x
CSc1nnc(Cn2c(=O)sc3ccccc32)n1-c1ccccc1	-2	0	-11	19	-8	16	x	x
SMILES	Beta cell apopt	Gli-Sufu block	Mdm2 MdmX PPI	PAX8 reporter	CSC inhib	Shn3 3UTR inh	Mdm2 MdmX conf	FLuc counter
COc1cccc(C(=O)N/N=C(/CCC(=O)O)c2ccccc2)c1	-2	-1	-44	-5	-9	-6	x	x
CCN1C(=O)CC(c2ccccc2)N(C2CCCC2)c2nc(Nc3ccc(C(=O)NC4CCN(C)CC4)cc3OC)ncc21 (stereo not given)	19	16	98*	x	x	66	46*	78*
COc1cc(C(C[N+](=O)[O-])c2c(-c3ccccc3)cc3ccccn23)cc(OC)c1OC (stereo not given)	-8	11	55*	15	10	18	15	x
C[C@@H]1CN([C@@H](C)CO)C(=O)c2cc(NC(=O)CCCN(C)C)ccc2O[C@@H](C)CCCCO[C@@H]1CN(C)C(=O)Cc1ccccc1	x	x	x	13	x	x	x	x
C[C@H]1CN([C@@H](C)CO)C(=O)Cc2cc(NC(=O)Nc3ccccc3)ccc2O[C@H]1CN(C)CC1CCCCC1	x	x	x	51	x	x	x	x
O=C(/C=C/c1cccc(Cl)c1)c1nc2ccccc2[nH]1	-3	-1	92*	-12	84*	32	4	x
CNC[C@@H]1Oc2cc(C#CC3(O)CCCC3)ccc2S(=O)(=O)N([C@@H](C)CO)C[C@@H]1C	x	x	x	6	x	x	x	x
COc1ccccc1CNC(=O)C[C@@H]1C[C@@H]2c3cc(NC(=O)c4ccc5c(c4)OCO5)ccc3O[C@@H]2[C@H](CO)O1	x	x	x	0	x	x	x	x
CCC(C)Sc1cccc(-c2nc3ccc(Cl)cn3c2NCc2ccccc2)c1 (stereo not given)	6	-9	66*	x	58	25	9	x
N#C/C(=C\c1cccc(Oc2ccc(C(F)(F)F)cc2[N+](=O)[O-])c1)c1nc2ccccc2[nH]1	-4	-8	38	x	69	-18	x	x
C[C@@H]1CCCCO[C@H](CN(C)Cc2ccc3c(c2)OCO3)[C@H](C)CN([C@H](C)CO)C(=O)c2cc(NS(=O)(=O)c3cccs3)ccc2O1	x	x	x	-27	x	x	x	x
COc1cc2c(cc1OC)C(c1ccccc1)N(C(=O)CCl)CC2 (stereo not given)	9	9	100*	34	-9	17	9	x
Fc1ccc(Nc2nc(N3CCOCC3)c3ccccc3n2)cc1	19	23	52*	x	x	45	29	x
CCOC(=O)/C=C/C(=O)Nc1ccc(Oc2ccccc2)cc1	-10	0	56*	14	31	2	55*	24
CN(C)CCCN(C(=O)c1ccc(S(=O)(=O)N(C)Cc2ccccc2)cc1)c1nc2cc3c(cc2s1)OCO3	114*	30	57*	5	7	-24	31	x
COc1ccc(/C(N)=N/OC(=O)c2cccc([N+](=O)[O-])c2)cc1	0	0	-34	x	-5	-86	x	x
Cc1oc2c(c1C(=O)c1ccccc1)C(=O)C(=O)c1ccccc1-2	104*	6	97*	x	98*	33	72*	0
COc1ccc(S(=O)(=O)N(C)C[C@@H]2Oc3c(NS(=O)(=O)c4ccc(Cl)cc4)cccc3C(=O)N([C@H](C)CO)C[C@H]2C)cc1	x	x	x	-9	x	x	x	x
O=c1c(Cl)c(Cl)cnn1Cc1nnc(-c2ccccc2Br)o1	x	1	100*	98*	x	78	100*	54*

Source: PubChem BioAssay
